Results from PubChem BioAssay AID504766 (The Scripps Research Institute Molecular Screening Center, 2011).
About 3,400 (1%) of roughly 340,000 compounds were called active. The sample holds actives, similar compounds and a random draw of the others, so the mix is not that of the screen. Unmarked numbers belong to inactive results.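 How the source made its calls: active means inhibition above the mean over all tested compounds plus 3 SD (cut at about 4.2% in these data); inactive means the rest.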

What follows are compounds tested against Nuclear receptor subfamily 0 group B member 1 (Homo sapiens) (UniProt P51843) (assay: DAX1 (NR0B1) inhibitors, primary screen, cell-based, HEK293, Gal4-DAX1, luciferase luminescence (AID 504766;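 further: 0% = DAX1-transfected cells with DMSO and 100% = empty-vector control cells with DMSO; inhibition shows as a rise in luminescence from relieved DAX1 repression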)). Conditions: HEK293 Gal4-DAX1 luciferase reporter, at 6.75 µM, hits give high values.
Chain of Nuclear receptor subfamily 0 group B member 1 (Homo sapiens) (P51843 207-470 limits assumed): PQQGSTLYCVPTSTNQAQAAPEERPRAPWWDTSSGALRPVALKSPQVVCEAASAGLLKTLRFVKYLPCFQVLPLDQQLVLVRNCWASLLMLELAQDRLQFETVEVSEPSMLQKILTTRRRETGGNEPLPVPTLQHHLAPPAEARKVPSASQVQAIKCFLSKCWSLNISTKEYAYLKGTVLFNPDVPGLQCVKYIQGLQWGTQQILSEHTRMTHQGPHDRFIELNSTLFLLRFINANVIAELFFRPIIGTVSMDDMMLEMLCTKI

Row | Compound | inhibition
1 | CC1(C)COC(c2cccn2Cc2ccccc2Cl)=N1 | 5.28% (active)
2 | O=C(NCCCn1ccnc1)c1cc(-c2ccccc2)on1 | 4.72% (active)
3 | O=C(Nc1cccc(C(=O)O)c1)/C(=C\c1ccccc1)NC(=O)c1ccc(Br)o1 | 1.84%
4 | O=C(CCN1CCCCC1)Nc1ccc(F)c(F)c1 | 0.27%
5 | N#Cc1c(C(F)(F)F)cc(-c2ccccc2)nc1SCC(=O)N1CCOCC1 | -0.64%
6 | O=C(CN1C(=O)NC2(CCCC2)C1=O)NCC1CCCO1 (stereo unspecified) | 10.2% (active)
7 | COc1ccc(C(=O)Nc2cccc(NC(=O)c3ccc(OC)cc3OC)n2)c(OC)c1 | -0.74%
8 | O=C(Nc1ccc2ccccc2c1)/C(=C\c1ccc2c(c1)OCO2)NC(=O)c1ccco1 | -1.35%
9 | O=C(Nc1ncccc1O)c1ccc(S(=O)(=O)N2CCCC2)cc1 | 2.95%
10 | CCN(CC)C(=O)C(C)N1c2cccc3cccc(c23)S1(=O)=O (stereo unspecified) | 0.49%
11 | COc1cc(C(=O)N2CCOC23CCN(Cc2ccccc2)CC3)cc(OC)c1OC | 2.69%
12 | COc1ccc(/C=C2/CCCc3ccccc3C2=O)cc1 | -1.11%
13 | C[C@H](CO)N1C[C@H](C)[C@@H](CN(C)C(=O)c2cccc(F)c2)Oc2cc(-c3cncnc3)ccc2S1(=O)=O | 1.05%
14 | CC1(c2cccc(N)c2)OCCO1 | 0.74%
15 | Cc1nc(-c2nnc(SCC(=O)Nc3cc(C(F)(F)F)cc(C(F)(F)F)c3)n2C)cs1 | 6.44% (active)
16 | Cc1ccc(Cc2c(-c3ccc(C)cc3)nc3c4ccccc4ccn23)cc1 | 0.53%
17 | CC1=C(C)CC(C(=O)NC(C)CCc2ccccc2)C(C(=O)O)C1 (stereo unspecified) | 4.67% (active)
18 | COC(=O)c1c(NC(=O)CSc2nncs2)sc2c1CCCCC2 | -1.11%
19 | Cc1ccc(S(=O)(=O)N2CCC(C(=O)N3CCCCCCC3)CC2)cc1 | -0.36%
20 | CCOC(=O)C1CCN(C(=O)c2ccc3c(=O)n4nc(Nc5ccccc5CC)sc4nc3c2)CC1 | -2.28%
21 | O=C(COC(=O)c1ccc(F)cc1)NCCCc1ccccc1 | 1.34%
22 | Cc1c(NC(=O)CSCc2ccccc2)cccc1C(=O)O | 0.3%
23 | CCOc1cc(/C=N/NC(=O)c2ccncc2)cc(Br)c1O | -0.05%

Row | Compound | inhibition
24 | CCN1CCN(CCNC(=O)c2ccc3c(c2)NC(=O)/C(=C\c2cccc(Cl)c2)S3)CC1 | -0.42%
25 | CC1(C)CC(=O)C=C(c2ccccc2CO)C1=O | 0.81%
26 | Cc1nc(-c2ccccc2)sc1C(=O)/C=C/c1ccccc1 | 5.32% (active)
27 | O=C(N/N=C/c1ccc([N+](=O)[O-])cc1)c1c[nH]c2ccccc12 | 5.39% (active)
28 | N#Cc1ccccc1NC(=O)c1ccc2c(c1)OCO2 | 2.82%
29 | CCSc1nc2sc3c(c2c(=O)n1-c1ccc(C)cc1)CCN(C)C3 | 0.31%
30 | O=S1(=O)CCN(Cc2ccccc2Cl)CC1 | 0.98%
31 | Cc1nc2cc3c(cc2s1)OCO3 | 5.8% (active)
32 | CC1(C)CN(CCc2ccccc2)C(=O)[C@H]1CC(=O)Nc1ccc(Br)cc1 | 0.23%
33 | C=CCN1CCN(c2ccncc2S(=O)(=O)N2CCN(C)CC2)CC1 | 1.7%
34 | O=C(O)CCn1c(Cc2ccccc2)nc2ccccc21 | 0.63%
35 | Cc1cccc(C(=O)C(O)(c2ccccc2)C2CCCCC2=O)c1 (stereo unspecified) | 0.38%
36 | O=C(CN1C(=O)NC2(CCCCCC2)C1=O)NCc1ccc(F)cc1 | -0.55%
37 | O=C(Cc1c(O)c2ccccc2[nH]c1=O)NCc1ccccc1 | 1.32%
38 | CC(OC(=O)c1cccnc1Cl)C(=O)NC1CCCCC1 (stereo unspecified) | 2.75%
39 | NC(=O)c1c(NC(=O)c2ccccc2)sc2c1CCCC2 | 4.41% (active)
40 | Cc1cccc(NC(=O)C(C)SCc2ccccc2)c1 (stereo unspecified) | -1.2%
41 | O=C1CC[C@@H](C(=O)N2CSC[C@@H]2C(=O)Nc2ccc(C(F)(F)F)cc2)N1 | 0.12%
42 | C#CCN(C[C@H]1[C@H](OC(=O)NC2CCCC2)[C@H](OC(=O)NC2CCCC2)C[C@H]2C(=O)N(c3ccccc3)C(=O)[C@@H]12)S(=O)(=O)c1ccc(C)cc1 | -0.02%
43 | COc1ccc(Cn2c(=O)cc(C)[nH]c2=S)cc1 | 4.43% (active)
44 | C[C@@H]1CN([C@H](C)CO)C(=O)CCCn2cc(nn2)CO[C@H]1CN(C)S(=O)(=O)c1ccc(Oc2ccccc2)nc1 | 0.73%
45 | N#CCSc1ccccc1NC(=O)CN1C(=O)NC(CCc2ccccc2)C1=O (stereo unspecified) | 2.57%
46 | C[C@H](CO)N1C[C@H](C)[C@@H](CN(C)C(=O)C2CCCCC2)OCc2cnnn2CCCC1=O | 0.86%

Row | Compound | inhibition
47 | CCCCCCC(=O)Nc1nc(C)c(-c2csc(Nc3cccc(OC)c3)n2)s1 | 1.39%
48 | Nc1cccc(-c2cc(-c3ccccc3)nc(-c3cccc(N)c3)n2)c1 | -0.66%
49 | CCCCCCN1C[C@H](O)[C@@H](n2cc(C3CC3)nn2)C[C@@H]1c1ccc(Cl)cc1 | -0.34%
50 | CC(=O)C1C(c2ccc(Cl)cc2)c2c(n[nH]c2C)CC1(C)O (stereo unspecified) | 5.48% (active)
51 | O=C(OCc1cn([C@H]2C[C@H](c3ccccc3)N(C(=O)c3cccs3)C[C@@H]2O)nn1)c1ccccc1 | -0.83%
52 | CCCCN(C(=O)CSCc1ccc(C)cc1)c1c(N)n(Cc2ccccc2)c(=O)[nH]c1=O | 0.19%
53 | O=C(c1ccc(F)cc1)n1c(=S)nc2ccccn21 | 5.47% (active)
54 | Cc1cccc(NC(=O)Nc2ccc3c(c2)OCO3)n1 | 3.3%
55 | Cc1ccc(S(=O)(=O)N2CCCCC2)cc1NC(=O)CCNC(=O)c1ccccc1Cl | 0.48%
56 | CCOC(=O)C[C@H]1c2ccc(C(F)(F)F)cc2S(=O)(=O)N1c1ccccc1 | 0.49%
57 | O=C(OCc1ccccc1)N1CCC2CC1c1cc(N3CCN(S(=O)(=O)c4cc(Cl)cc(Cl)c4)CC3)ccc12 (stereo unspecified) | 1.86%
58 | CC(C)(C)NC(=O)C(=O)NN=C1CCCCCCC1 | 6.84% (active)
59 | COC(=O)C1=C(C)N(C)C(C)=C(C(=O)OC)C1c1cccc(Br)c1 | -0.19%
60 | COc1cc2c(cc1OC)C(=O)NCC(C)(C)O2 | 4.35% (active)
61 | CC(Sc1ncnc2c1cnn2-c1ccccc1)C(=O)Nc1ccc(N2CCOCC2)cc1 (stereo unspecified) | -0.48%
62 | CC1CCCC(C)N1C(=O)COC(=O)c1ccccc1C(=O)c1ccccc1 (stereo unspecified) | 1.22%
63 | O=C1OCCC1=COCCCCOC=C1CCOC1=O | -0.66%
64 | CC(=O)c1sc(N/N=C/c2ccc(C(C)C)cc2)nc1C | 0.37%
65 | COc1ccc(/C=C2\SC(=N)N(c3ccc(F)cc3)C2=O)cc1 | -0.7%
66 | CCOC(=O)N1CCN(C(=O)c2cc3c(-c4ccc(Cl)cc4)nn(C)c3s2)CC1 | 4.96% (active)
67 | Cn1c(COc2ccc(Cl)cc2)nc2ccccc2c1=O | 0.73%
68 | CCC(C)(C)NC(=O)C(c1ccc(O)cc1)N(C(=O)Cn1nnc2ccccc21)c1ccc(NC(C)=O)cc1 (stereo unspecified) | 0.14%
69 | Cc1ccc(C(=O)NC(C)C(c2cccs2)N2CCOCC2)cc1C (stereo unspecified) | 0.43%

Row | Compound | inhibition
70 | O=C(Nc1cccc([N+](=O)[O-])c1)c1ccc2c(c1)OCO2 | 0.29%
71 | CC(=O)Nc1c(-c2ccc(C)cc2)nc2ccc(Cl)cn12 | 0.08%
72 | CCN(C(=O)Nc1cccc2ccccc12)c1ccccc1 | 0.32%
73 | COc1ccc(Cn2c(=S)[nH]c3cc(C(=O)N4CCCCC4)ccc3c2=O)cc1 | -0.61%
74 | C[C@@H]1CN([C@H](C)CO)C(=O)CCCn2nncc2CO[C@@H]1CN(C)C(=O)OCc1ccccc1 | 4.4% (active)
75 | O=C(Nc1cc(F)ccc1F)c1ccc2c(=O)n3c(nc2c1)CCC3 | 3.09%
76 | Brc1ccc(C2CC(c3ccccc3)=Nc3ccccc3N2)cc1 (stereo unspecified) | 4.28% (active)
77 | CC(=O)OC(C)C[N+](C)(C)C (stereo unspecified) | 1.03%
78 | O=S(=O)(c1ccc2c(c1)OCCO2)N1CCc2ccccc21 | 0.28%
79 | CC1=C(C(=O)N(C)C)CC(CC(=O)NCCc2ccccn2)C(=O)N1CCC1=CCCCC1 (stereo unspecified) | 1.44%
80 | CCC1NC(=O)c2cccnc2-n2c1nc1ccc(C)cc1c2=O (stereo unspecified) | 0.22%
81 | CCn1c(CNS(=O)(=O)c2ccc(Cl)cc2)n[nH]c1=S | 0.01%
82 | CCOc1ccc(NC(=O)c2cc(C)nc3ccccc23)cc1 | 0.49%
83 | COc1ccc(-n2nc(C(=O)NCC(=O)N3CCCCCC3)c3ccccc3c2=O)cc1Cl | -1.56%
84 | CCN(Cc1ccncc1)C(=S)Nc1ccccc1C | 0.81%
85 | CC1(C)CN(Cc2cccnc2)C(=O)[C@H]1CC(=O)Nc1ccc(Br)cc1 | -0.18%
86 | Cc1cccnc1CC(C)NC(=O)c1cc(COc2cncc(Cl)c2)on1 (stereo unspecified) | 0.03%
87 | O=C(Nc1cccc(F)c1)N1C2CCC1CC(O)(c1cccnc1)C2 (stereo unspecified) | 0.14%
88 | O=S(=O)(c1ccccc1)N1CCc2ccccc21 | 5.18% (active)
89 | COc1ccc(NC(=O)c2cc(=O)[nH]c3ccccc23)cc1S(=O)(=O)N1CCOCC1 | 1.51%
90 | O=C(NNC(=O)c1ccc2ccccc2c1)c1ccc(Cl)cc1 | -1.29%
91 | C/C(=N\NC(=S)NC1CCCCC1)c1ccc(C)o1 | 0.98%
